PubChem BioAssay (Tox21)
Values joined by “and” are separate entries in the source; they are usually repeats but may differ in a detail not shown here. Equal values may be shown once. Records with an inconclusive call do not appear. A structure can be active in one record and inactive in another. Active and inactive are the calls of the source. Calls follow the shape of the dose curve; as a rule, active = well fitted curve in the direction sought with a large enough effect in the repeat runs; inconclusive = weak or mixed curves; inactive = no such curve, though single readings can be large; an effect the other way counts as inactive or inconclusive.

Assays:
[1] = A CellTox Green Cytotoxicity Assay to monitor cytotoxicity in HEK293 cells - 40 hour (AID 1224871); also: nearly all actives have a fitted effect of over 45% in size; also: potency is read from the fitted curve at half-maximal effect
Outline: (§1)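 Tox21 screen in HEK293: membrane-impermeant cyanine dye fluoresces on binding dead-cell DNA; compound pinned 5 h post-seeding, plates held at 37 C, signal read repeatedly through 40 h.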

[2] = qHTS RealTime-Glo MT Cell Viability Assay in HEK293 cells - 16 hour (AID 1224872); also: nearly all actives have a fitted effect of over 50% in size; also: potency is read from the fitted curve at half-maximal effect
Outline: (§2)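 Cells + reagent dispensed (600 cells/well, HEK293) → 5 h at 37 C/5% CO2 → 23 nL compound in DMSO pinned → 40 h at 37 C → luminescence read at 0, 8, 16, 24, 32, 40 h.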

[3] = qHTS RealTime-Glo MT Cell Viability Assay in HepG2 cells - 8 hour (AID 1224873); also: nearly all actives have a fitted effect of over 55% in size; also: potency is read from the fitted curve at half-maximal effect
Outline: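 HepG2 cells mixed with RealTime-Glo MT reagents (NanoLuc plus cell-permeant prosubstrate) were seeded at 600 cells/well, incubated 5 h at 37 C/5% CO2, then pinned with compounds in DMSO; nonlytic luminescence tracked viability during 40 h treatment.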

[4] = qHTS RealTime-Glo MT Cell Viability Assay in HEK293 cells - 40 hour (AID 1224874); details: RealTime-Glo luminescence; max response: stronger effect = lower value; also: nearly all actives have a fitted effect of over 50% in size; also: potency is read from the fitted curve at half-maximal effect
Outline: (§3)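 HEK293 + NanoLuc + prosubstrate, 600 cells/well; 5 h, 37 C/5% CO2; compound 23 nL in DMSO by pintool; 37 C; luminescence read at 0, 8, 16, 24, 32 and 40 h time points.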

[5] = A CellTox Green Cytotoxicity Assay to monitor cytotoxicity in HEK293 cells - 24 hour (AID 1224875); also: nearly all actives have a fitted effect of over 45% in size; also: potency is read from the fitted curve at half-maximal effect
Outline: as §1

[6] = A CellTox Green Cytotoxicity Assay to monitor cytotoxicity in HepG2 cells - 16 hour (AID 1224876); also: nearly all actives have a fitted effect of over 45% in size; also: potency is read from the fitted curve at half-maximal effect
Outline: (§4)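 Measurements at 0, 8, 16, 24, 32 and 40 h of treatment captured CellTox Green fluorescence in HepG2 cells that had been co-plated with reagent and preincubated 5 h at 37 C/5% CO2.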

[7] = qHTS RealTime-Glo MT Cell Viability Assay in HepG2 cells - 32 hour (AID 1224877); also: nearly all actives have a fitted effect of over 55% in size; also: potency is read from the fitted curve at half-maximal effect
Outline: (§5)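 Real-time, nonlytic viability: 600 HepG2 cells/well mixed with NanoLuc enzyme plus prosubstrate; 5 h settle, compound (DMSO) added by pintool; luminescence monitored over 40 h at 37 C.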

[8] = A CellTox Green Cytotoxicity Assay to monitor cytotoxicity in HepG2 cells - 24 hour (AID 1224878); also: nearly all actives have a fitted effect of over 45% in size; also: potency is read from the fitted curve at half-maximal effect
Outline: as §4

[9] = A CellTox Green Cytotoxicity Assay to monitor cytotoxicity in HepG2 cells - 40 hour (AID 1224879); also: nearly all actives have a fitted effect of over 40% in size; also: potency is read from the fitted curve at half-maximal effect
Outline: as §4

[10] = A CellTox Green Cytotoxicity Assay to monitor cytotoxicity in HEK293 cells - 32 hour (AID 1224881); also: nearly all actives have a fitted effect of over 40% in size; also: potency is read from the fitted curve at half-maximal effect
Outline: as §1

[11] = A CellTox Green Cytotoxicity Assay to monitor cytotoxicity in HepG2 cells - 0 hour (AID 1224882); also: nearly all actives have a fitted effect of over 35% in size
Outline: as §4

[12] = A CellTox Green Cytotoxicity Assay to monitor cytotoxicity in HepG2 cells - 32 hour (AID 1224883); also: nearly all actives have a fitted effect of over 50% in size; also: potency is read from the fitted curve at half-maximal effect
Outline: as §4

[13] = A CellTox Green Cytotoxicity Assay to monitor cytotoxicity in HEK293 cells - 8 hour (AID 1224884); also: nearly all actives have a fitted effect of over 35% in size; also: potency is read from the fitted curve at half-maximal effect
Outline: as §1

[14] = qHTS RealTime-Glo MT Cell Viability Assay in HepG2 cells - 16 hour (AID 1224885); also: nearly all actives have a fitted effect of over 50% in size; also: potency is read from the fitted curve at half-maximal effect
Outline: as §5

[15] = qHTS RealTime-Glo MT Cell Viability Assay in HEK293 cells - 24 hour (AID 1224886); also: nearly all actives have a fitted effect of over 50% in size; also: potency is read from the fitted curve at half-maximal effect
Outline: as §2

[16] = qHTS RealTime-Glo MT Cell Viability Assay in HEK293 cells - 8 hour (AID 1224887); also: nearly all actives have a fitted effect of over 50% in size; also: potency is read from the fitted curve at half-maximal effect
Outline: as §3

[17] = A CellTox Green Cytotoxicity Assay to monitor cytotoxicity in HEK293 cells - 16 hour (AID 1224888); also: nearly all actives have a fitted effect of over 35% in size; also: potency is read from the fitted curve at half-maximal effect
Outline: as §1

[18] = qHTS RealTime-Glo MT Cell Viability Assay in HepG2 cells - 0 hour (AID 1224889); also: nearly all actives have a fitted effect of over 50% in size; also: potency is read from the fitted curve at half-maximal effect
Outline: as §5

[19] = A CellTox Green Cytotoxicity Assay to monitor cytotoxicity in HepG2 cells - 8 hour (AID 1224890); also: nearly all actives have a fitted effect of over 45% in size
Outline: as §4

[20] = qHTS RealTime-Glo MT Cell Viability Assay in HEK293 cells - 0 hour (AID 1224880)
Outline: as §3
% is scaled to controls: 0 for no effect and ±100 for the full control effect.

CC1(C)O[C@@H]2C[C@H]3[C@@H]4C[C@H](F)C5=CC(=O)C=C[C@]5(C)[C@@]4(F)[C@@H](O)C[C@]3(C)[C@]2(C(=O)CO)O1
active: Potency [18] 3.89 µM and 9.52 µM
inactive: Potency [1] | Potency [2] | Potency [3] | max response [4] -29.2% and -4.18% | Potency [5] | Potency [6] | Potency [7] | Potency [8] | Potency [9] | Potency [10] | Potency [11] | Potency [12] | Potency [13] | Potency [14] | Potency [15] | Potency [16] | Potency [17] | Potency [19]

CN(C)CCCN1c2ccccc2Sc2ccc(Cl)cc21
active: Potency [1] 43.6 µM | Potency [2] 30.9 µM and 21.3 µM | Potency [3] 54.9 µM | Potency [4] 21.9 µM and 21.3 µM | Potency [5] 49 µM | Potency [6] 49 µM and 21.3 µM | Potency [7] 34.7 µM and 23.9 µM | Potency [8] 38.9 µM and 21.3 µM | Potency [9] 24.5 µM and 21.3 µM | Potency [10] 43.6 µM | Potency [12] 24.5 µM and 23.9 µM | Potency [14] 49 µM and 23.9 µM | Potency [15] 24.5 µM and 23.9 µM | Potency [16] 30.9 µM | Potency [17] 54.9 µM and 26.8 µM
54.9 µM (active) and inactive: Potency [13]
inactive: Potency [11] | Potency [19]

c1ccc2ncccc2c1
inactive: Potency [1] | Potency [2] | Potency [3] | max response [4] -2.01% and 11.7% | Potency [5] | Potency [6] | Potency [7] | Potency [8] | Potency [9] | Potency [20] | Potency [11] | Potency [12] | Potency [13] | Potency [14] | Potency [15] | Potency [16] | Potency [17] | Potency [18] | Potency [19]

C[C@]12C=CC(=O)C=C1CC[C@H]1[C@@H]3C[C@@H](O)[C@](O)(C(=O)CO)[C@@]3(C)C[C@H](O)[C@@]12F
inactive: Potency [1] | Potency [2] | Potency [3] | max response [4] 1.25% and 4.53% | Potency [5] | Potency [6] | Potency [7] | Potency [8] | Potency [9] | Potency [20] | Potency [11] | Potency [12] | Potency [13] | Potency [14] | Potency [15] | Potency [16] | Potency [17] | Potency [19]
active: Potency [18] 21.9 µM

CCCOCCO
inactive: Potency [1] | Potency [2] | Potency [3] | max response [4] 2.92% and 1.86% | Potency [5] | Potency [6] | Potency [7] | Potency [8] | Potency [9] | Potency [20] | Potency [11] | Potency [12] | Potency [13] | Potency [14] | Potency [15] | Potency [16] | Potency [17] | Potency [18] | Potency [19]

C=C[C@H]1CN2CC[C@H]1C[C@@H]2[C@@H](O)c1ccnc2ccc(OC)cc12
inactive: Potency [1] | Potency [3] | Potency [5] | Potency [6] | Potency [7] | Potency [8] | Potency [9] | Potency [20] | Potency [11] | Potency [12] | Potency [13] | Potency [14] | Potency [17] | Potency [18] | Potency [19]
active: Potency [2] 42.9 µM | Potency [4] 48.2 µM | Potency [15] 48.2 µM
42.9 µM (active) and inactive: Potency [16]

CC(=O)Oc1c(C)c(C)c2c(c1C)CC[C@@](C)(CCC[C@H](C)CCC[C@H](C)CCCC(C)C)O2
inactive: Potency [1] | Potency [2] | Potency [3] | max response [4] 0.83% and -4.95% | Potency [5] | Potency [6] | Potency [7] | Potency [8] | Potency [9] | Potency [20] | Potency [11] | Potency [12] | Potency [13] | Potency [14] | Potency [15] | Potency [16] | Potency [17] | Potency [18] | Potency [19]

CC1(C)OC(=O)NC1=O
inactive: Potency [1] | Potency [2] | Potency [3] | max response [4] -4.09% and 7.44% | Potency [6] | Potency [7] | Potency [8] | Potency [9] | Potency [20] | Potency [10] | Potency [11] | Potency [12] | Potency [13] | Potency [14] | Potency [15] | Potency [16] | Potency [17] | Potency [18] | Potency [19]

C=C[Si](OCCOC)(OCCOC)OCCOC
inactive: Potency [1] | Potency [2] | Potency [3] | max response [4] 5.17% and 4.57% | Potency [5] | Potency [6] | Potency [7] | Potency [8] | Potency [9] | Potency [20] | Potency [10] | Potency [11] | Potency [12] | Potency [13] | Potency [14] | Potency [15] | Potency [16] | Potency [17] | Potency [18] | Potency [19]

O=C(O)CCCC(=O)O
inactive: Potency [1] | Potency [2] | Potency [3] | max response [4] -2.98% and 4.62% | Potency [5] | Potency [6] | Potency [7] | Potency [8] | Potency [9] | Potency [20] | Potency [11] | Potency [12] | Potency [13] | Potency [14] | Potency [15] | Potency [16] | Potency [17] | Potency [18] | Potency [19]

CC1=CC(C)(C)Nc2ccccc21
inactive: Potency [2] | Potency [3] | max response [4] 5.64% and -19.8% | Potency [6] | Potency [7] | Potency [8] | Potency [9] | Potency [20] | Potency [10] | Potency [11] | Potency [12] | Potency [13] | Potency [14] | Potency [15] | Potency [16] | Potency [17] | Potency [18] | Potency [19]
